# Assay results: PubChem BioAssay (NCATS)
# Inconclusive results are not listed. A call without a number means that no potency is given here. Values without a mark were called inactive. Activity calls are given as the source filed them. Calls come from the whole dose curve; as a rule, active = well fitted inhibition curve with a large enough effect; inconclusive = small, poorly fitted or top-dose-only effect; inactive = no such curve, though single readings can be large or run the other way. Where a SMILES comes first, the peptide text is derived from it. [ ]: non-standard residue; d: D form. Hyp = O=C(O)[CH]1C[CH](O)CN1; Phe(ol) = N[CH](CO)Cc1ccccc1; Iva = CC[C](C)(N)C(=O)O; Aib = CC(C)(N)C(=O)O
# How the values were obtained:
# [1] = system: Zika virus NS2B-NS3 protease (unlinked complex); assay: Primary screen GU Rhodamine qHTS for Zika virus inhibitors: Unlinked NS2B-NS3 protease assay (AID 1347159); note: nearly all actives have a fitted effect of over 60% in size
# How it was run: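 Noncovalent NS2B hydrophilic domain–NS3 protease domain complex (25 nM) preincubated 15 min at room temperature with compounds (up to 114 microM) in 10 mM Tris-HCl pH 8.0, 0.01% Tween 20; 1.5 microM Rhodamine110 substrate added, fluorescence change over 15 min fitted to Hill equation.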
# [2] = system: Zika virus NS2B-NS3 protease (linked construct); assay: Primary screen NINDS Rhodamine qHTS for Zika virus inhibitors (AID 1347160); note: nearly all actives have a fitted effect of over 55% in size
# How it was run: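 Purified linked NS2B-NS3 protease (NS2B hydrophilic domain joined to NS3 protease by flexible linker), 25 nM in 10 mM Tris-HCl pH 8.0, 0.01% Tween 20. Compounds titrated, 15 min preincubation at room temperature; 1.5 microM Rhodamine110 substrate, FITC fluorescence change over 15 min.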
# Potency is the fitted concentration of half-maximal effect.
Structure (SMILES),Potency [1],Potency [2],"activity change, negative = inhibition [1]",outcome [2]
CC(=O)Nc1nc(C)c(-c2nc(N3CCCC(O)C3)no2)s1 (stereo not drawn),inactive,inactive,,
C[C@@H](N[C@H]1CCCC[C@@H]1NC(=O)c1ccc(Cl)cc1)c1cccc2ccccc12,inactive,inactive,,
C=C1C(=O)O[C@@H]2[C@H]1CCC(C)=C(CCC(=O)O)[C@@]2(C)O,inactive,inactive,,
Oc1ccc(-c2cnc3ccc(NCc4ccco4)nn23)cc1,inactive,inactive,,
C=C1C(=O)OC2C=C(C)CC/C=C(\CO)CC(O)C12 (stereo not drawn),inactive,inactive,,
CC(C)C[C@@H]1NC(=O)[C@@H](Cc2ccccc2)NC(=O)C(CCCCCC(=O)C2CO2)NC(=O)[C@@H]2CCCCN2C1=O (stereo partly drawn),inactive,inactive,,
O=C(NO)c1cnc(N2CCN(S(=O)(=O)c3ccc4ccccc4c3)CC2)nc1,inactive,inactive,,
O=C(Nc1ccc(Cl)cc1)C1CCCN(C(=O)c2cccc(-c3ccco3)c2)C1 (stereo not drawn),inactive,inactive,,
COc1ccc2cc3c(NC(=O)c4ccco4)nn(C)c3nc2c1,inactive,inactive,,
COc1ccc(CCc2nc3cc(-c4c(C)noc4C)ccc3n2CC(C)N2CCOCC2)cc1Cl (stereo not drawn),inactive,inactive,,
CC1OC2OC(=O)C3(C)CC4C5(CO5)C5=CC(=O)OC(C)(C)C5=CC(=O)C4(C)C(C1=O)C23 (stereo not drawn),15.8 µM (active),12.6 µM (active),,
CC(C)(O)C1Cc2c(ccc(C(=O)CCc3ccccc3)c2O)O1 (stereo not drawn),inactive,inactive,,
O=C([C@@H](Cc1cccc(C(F)(F)F)c1)NS(=O)(=O)c1cc(F)c2c(c1)CCNC2)N1CCCC1,inactive,inactive,,
C=C(C(=O)OC)[C@@H]1CC=C2C=CC(=O)[C@H](C)[C@@]2(C)C1,inactive,inactive,,
Cn1ncnc1[C@H]1c2n[nH]c(=O)c3cc(F)cc(c23)N[C@@H]1c1ccc(F)cc1,inactive,inactive,,
C=CCc1ccc(OC(C)Cc2ccc(OC)c(OC)c2)c(OC)c1 (stereo not drawn),inactive,inactive,,
CCOc1cccc(NC(=O)c2ccc(N3CCCC3)c(C(F)(F)F)c2)c1,inactive,inactive,,
C=C1CC[C@@H]2[C@](C)(CO)[C@H](O)CC[C@@]2(C)[C@@H]1CC(=O)C1=CCOC1=O,inactive,inactive,,
C=C1C(=O)O[C@@H]2C[C@@]3(C)C[C@@H](O)C[C@H](C)C3=C[C@H]12,inactive,inactive,,
Cc1cc2c(F)c(Oc3ncnn4cc(OCC(C)OC(=O)C(C)N)c(C)c34)ccc2[nH]1 (stereo not drawn),inactive,inactive,,
C=C1/C(=C/C=C2\CCC[C@]3(C)[C@@H]([C@H](C)CC[C@@H](O)C(C)(C)O)CC[C@@H]23)C[C@@H](O)C[C@@H]1O,inactive,inactive,,
COC(=O)CC1OC(C)C2=C(O)c3c(O)cccc3C(=O)C23OC13 (stereo not drawn),inactive,inactive,,
C=C1C(=O)OC2/C=C(\C)CC/C=C(\C)CC(OC(C)=O)C12 (stereo not drawn),inactive,inactive,,

Structure (SMILES),Potency [1],Potency [2],"activity change, negative = inhibition [1]",outcome [2]
O=c1ccc2ccc(OCCCCN3CCN(c4cccc5sccc45)CC3)cc2[nH]1,inactive,inactive,,
CC(=O)C1=CCC2C3CC=C4CC(O)CC(O)C4(C)C3C(O)CC12C (stereo not drawn),inactive,inactive,,
C=C1C(=O)OC2/C=C(\COC(C)=O)CC/C=C(\C=O)CC(OC(=O)C(C)CC)C12 (stereo not drawn),inactive,inactive,,
CC1(C)CC[C@]23CO[C@@]4(CCC5[C@@]6(C)CC[C@H](O[C@@H]7OC[C@H](O[C@@H]8O[C@H](CO)[C@@H](O)[C@H](O)[C@H]8O[C@@H]8OC[C@@H](O)[C@H](O)[C@H]8O)[C@H](O)[C@H]7O[C@@H]7O[C@H](CO)[C@@H](O)[C@H](O)[C@H]7O)[C@@](C)(CO)C6CC[C@@]5(C)[C@]4(C)C[C@H]2O)[C@@H]3C1 (stereo partly drawn),inactive,inactive,,
Cc1ccc(-c2ncccn2)c(C(=O)N2C[C@H](COc3ccc(F)cn3)CC[C@H]2C)c1,inactive,inactive,,
CC(=O)NC[C@H]1CN(c2ccc(N3CCSCC3)c(F)c2)C(=O)O1,inactive,inactive,,
O=c1cc(N2CCOCC2)nc2c3ccccc3ccn12,inactive,inactive,,
CCN(Cc1ccccc1)C(=O)Cn1c(=O)n(C)c2cnc(-c3ccccc3)nc21,inactive,inactive,,
CCC(CC)Nc1nc(C)c(-c2ccc(OC(F)(F)F)cc2OC)nc1OC,inactive,inactive,,
CC(C)=C1C[C@@]2(C)C(=CC1=O)CC[C@@H](OC(=O)/C(C)=C/CO)[C@@H]2C,inactive,inactive,,
C=C(C)[C@@H]1CC[C@]2(C(=O)O)CC[C@]3(C(=O)O)[C@H](CCC4[C@@]5(C)CCC(=O)C(C)(C)C5CC[C@]43C)C12 (stereo partly drawn),inactive,inactive,,
CO[C@H]1C[C@@H]2CC[C@@H](C)[C@@](O)(O2)C(=O)C(=O)N2CCCC[C@H]2C(=O)O[C@H]([C@@H](C)C[C@@H]2CC[C@@H](O)[C@H](OC)C2)CC(=O)[C@H](C)/C=C(\C)[C@@H](O)[C@@H](OC)C(=O)[C@H](C)C[C@H](C)/C=C/C=C/C=C/1C,inactive,inactive,,
COc1ccc(S(=O)(=O)N2CCC[C@H]2C(=O)Nc2cc(C)cc(C)c2)cc1,inactive,inactive,,
CCOc1ccc(Cc2nc(-c3c(C)nc4ccccn34)cs2)cc1,inactive,inactive,,
CCC(C)(NC(=O)C(CCC(N)=O)NC(=O)C1CC(O)CN1C(=O)C(C)(C)NC(=O)C(C)(C)NC(=O)C(CC(C)C)NC(=O)CNC(=O)C(NC(=O)C(C)(C)NC(=O)C(C)(C)NC(=O)C(C)(C)NC(=O)C(Cc1ccccc1)NC(C)=O)C(C)C)C(=O)N1CC(O)CC1C(=O)NC(C)(C)C(=O)NC(CO)Cc1ccccc1 (stereo not drawn) (Ac-F[Aib][Aib][Aib]VGL[Aib][Aib][Hyp]Q[Iva][Hyp][Aib][Phe(ol)]; configuration not given here),,,8.8% [at 19.1 µM],inactive [at 10.7 µM]
CCNC(=O)N1CCCN(c2ccc(C(=O)NCCc3ccc(Cl)cc3Cl)cc2NC(=O)c2cccc(Cl)c2)CC1,inactive,inactive,,
C=CC(=O)N1CC(N2CCN(C(=O)CNc3cc(C4CC4)c(Cl)cc3O)CC2)C1,inactive,inactive,,
COc1ccccc1N1CCN(c2ncnc3n[nH]c(Br)c23)CC1,inactive,inactive,,
CCCC(Nc1nc(-c2ccc(NC(=O)NCC)c(OC)c2)ncc1C)c1cccnc1 (stereo not drawn),inactive,inactive,,
O=C(CSc1nc2ccccc2c(=O)n1-c1ccccc1)Nc1ccc2c(c1)CCC2,inactive,inactive,,
COC(=O)c1sccc1S(=O)(=O)Nc1ccc(Nc2ccccc2)cc1OC,inactive,inactive,,
CCN1CCN(Cc2ccc(NC(=O)c3ccc(C)c(Oc4ncnc5[nH]c(C)cc45)c3)cc2C(F)(F)F)CC1,inactive,inactive,,
COc1ccc(CCN(C)CCCOc2nsc(-c3ccccc3)n2)cc1OC,inactive,inactive,,

Structure (SMILES),Potency [1],Potency [2],"activity change, negative = inhibition [1]",outcome [2]
COc1ccc(Sc2ccc(NC(=O)c3ccccc3Cl)cc2C#N)cc1,inactive,inactive,,
CN(C)C(=O)NC1(c2ccccc2)CCN(CCC[C@]2(c3ccc(Cl)c(Cl)c3)CCCN(C(=O)c3ccccc3)C2)CC1,inactive,inactive,,
COc1c(C)cc(NC(=O)c2nn(Cc3ccc(F)cc3)c3c2CN(C(=O)c2ccc[nH]2)C[C@]3(C)C(N)=O)cc1C,inactive,inactive,,
Cc1c(C(=O)Nc2ccc(N3CCC(N4CCOCC4)CC3)c(C#N)c2)cnn1-c1ccc(Cl)cc1,inactive,inactive,,
Cc1cc(C)c(S(=O)(=O)n2cc(C)cc2C)c(C)c1,inactive,inactive,,
OC1C=C2C3CN(Cc4cc5c(cc43)OCO5)C2CC1O (stereo not drawn),inactive,inactive,,
Fc1ccc(-c2nc(-c3ccccc3F)[nH]c2-c2ccncc2)cc1,inactive,inactive,,
NCC1CCN(c2nccc(-c3ccc4ccccc4c3)n2)CC1,inactive,inactive,,
C[C@H](CN(C)C)Oc1nc(Nc2cc3cccc(Cl)c3cn2)cnc1C#N,inactive,inactive,,
COc1cc(/C=N\NC(=O)c2ccc3c(c2)OCO3)ccc1OCc1ccccc1,inactive,inactive,,
C[C@@H]1O[C@@H](O[C@H]2CC[C@@]3(C)C(CC[C@]4(C)C3CC=C3[C@@H]5CC(C)(C)CC[C@]5(C(=O)O[C@@H]5O[C@H](CO)[C@@H](O)[C@H](O)[C@H]5O)CC[C@]34C)[C@]2(C)CO)[C@H](O)[C@H](O[C@@H]2O[C@H](CO)[C@@H](O)[C@H](O)[C@H]2O)[C@H]1O (stereo partly drawn),inactive,inactive,,
CNCCCC1(c2ccccc2)OC(C)(C)c2ccccc21 (stereo not drawn),inactive,inactive,,
C=C1CC2OC(=O)C(=C)C2C(O)/C=C(\C)CCC1O (stereo not drawn),inactive,inactive,,
c1cc(NCCc2c[nH]c3ccccc23)cc(Nc2ccncc2)c1,inactive,inactive,,
C=C1C(=O)O[C@H]2C[C@@H](C)[C@@H]3CCC(=O)[C@@]3(C)C[C@H]12,inactive,inactive,,
C=C(C)C(=O)OC1CC2(C)OC(=CC2=O)C(=C)CC2OC(=O)C(=C)C12 (stereo not drawn),inactive,inactive,,
C=CCC1=C[C@]2(OC)[C@H](C)[C@@H](c3ccc4c(c3)OCO4)O[C@]2(OC)CC1=O,inactive,inactive,,
CC(=O)O[C@@H]1CC[C@@]2(C)[C@H](CC[C@@H]3[C@@H]2C[C@H](OC(C)=O)[C@]2(C)[C@@H](C(C)=O)CC[C@@H]32)C1,inactive,inactive,,
COc1cc2nc(N3CCN(C(=O)c4ccco4)C4CCCCC43)nc(N)c2cc1OC (stereo not drawn),inactive,inactive,,
CC(C)=CCCC1(C)/C=C/C(OC(=O)C=C(C)C)C(C)(O)/C=C/C(=O)/C(CO)=C\C1 (stereo not drawn),inactive,inactive,,
COc1cc2c(Nc3cc(F)c(Cl)c(Cl)c3)ncnc2cc1OCC1CCCN(C)CCC1,inactive,inactive,,
COc1cccc(-c2cn(-c3ccc(CCN4CCC(O)CC4)cc3)c3ncnc(N)c23)c1,inactive,inactive,,
CC(C)(N)c1ncc(-c2ccc(OC(F)(F)F)cc2)[nH]1,inactive,inactive,,
